# From PubChem BioAssay
# JMJD2A Tudor = qHTS Assay for Inhibitors of JMJD2A-Tudor Domain; Lysine-specific demethylase 4A (Homo sapiens), O75164; AlphaScreen JMJD2A-Tudor / H3K4me3 peptide binding; Potency, µM (highest dose often 114 µM), for the others: at the top dose activity change, negative = inhibition, actives largely listed as inhibitors; 4.4% of 390,000 active; further: potency means the concentration at half of the fitted maximal effect; on the % scale 0 is the no-effect control and ±100 the full control effect; nearly all actives have a fitted effect of over 50% in size
# Six1-Eya2 blk = qHTS Assay for Inhibitors of the Six1/Eya2 Interaction; Homeobox protein SIX1 (Homo sapiens) + Protein phosphatase EYA2 (Homo sapiens), …; AlphaScreen GST-Six1/His-Eya2 binding, biochemical; stronger effect = lower value; activity change, % (test concentration not listed); 0.56% of 360,000 active; in the data active means activity change below about -65%; inconclusive means mostly about -30% to -63%; further: on the % scale 0 is the no-effect control and ±100 the full control effect
#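 Homogeneous AlphaScreen proximity assay pairing GST-Six1 with His-tagged Eya2 (added as 5X mix: 250 nM and 500 nM) in 50 mM Tris pH 8.0, 300 mM NaCl, 1 mM TCEP. Glutathione donor and nickel acceptor beads; 1 h, 37 °C, dark.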
# HP1b binding inh = HTS for Inhibitors of HP1-beta Chromodomain Interactions with Methylated Histone Tails; Chromobox protein homolog 1 (Homo sapiens), P83916; AlphaScreen HP1-beta / biotin-H3K9me3 peptide binding; Potency, µM (series often up to 114 µM), inactives show top-dose activity change, negative = inhibition, hits mostly inhibitors; 0.56% of 390,000 active; AID 540317, 2011; further: potency means the concentration at half of the fitted maximal effect; nearly all actives have a fitted effect of over 70% in size
# Target sequence (P83916 whole entry, looked up): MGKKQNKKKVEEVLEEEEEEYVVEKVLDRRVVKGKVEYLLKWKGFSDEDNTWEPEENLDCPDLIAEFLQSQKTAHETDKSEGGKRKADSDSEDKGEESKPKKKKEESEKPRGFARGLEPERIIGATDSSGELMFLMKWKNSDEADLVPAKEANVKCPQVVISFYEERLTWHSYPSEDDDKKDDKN
#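 HP1-beta protein (50 nM final) preincubated 30 min at room temperature with biotinylated H3(1-18)K9me3 peptide (50 nM) in PBS pH 7.4, 0.01% Tween-20, then compound added for 30 min. AlphaScreen streptavidin donor/nickel chelate acceptor beads (10 ug/mL final), 30 min dark, luminescence read.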
# BAZ2B block = qHTS Assay for Inhibitors of BAZ2B; Bromodomain adjacent to zinc finger domain protein 2B (Homo sapiens), Q9UIF8; AlphaScreen BAZ2B-H3K14Ac peptide displacement; Potency, µM (top dose mostly 114 µM), for the others: at the highest dose activity change, negative = inhibition, hits mostly inhibitors; 4.4% of 360,000 active; AID 504333, 2011; further: potency means the concentration at half of the fitted maximal effect; on the % scale 0 is the no-effect control and ±100 the full control effect; nearly all actives have a fitted effect of over 60% in size
#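 BAZ2B (50 nM) with biotin-H3(5-23)K14Ac peptide (50 nM) in PBS pH 7.4, 0.01% Tween-20, preformed 30 min, then compound 30 min at room temperature; top concentration 110uM. AlphaScreen streptavidin donor/nickel chelate acceptor beads (10 ug/mL final), 20 min dark, signal read.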
# CtBP-E1A inh = qHTS Assay for Inhibitors of the CtBP/E1A Interaction. CtBP / adenovirus E1A interaction (AlphaScreen). activity change, % (concentration not given with the values). AID 651724, 2012. AlphaScreen GST-E1A/His-CtBP binding, 1536-well; stronger effect = lower value. 0.49% of 340,000 active; in the data active means activity change below about -65%; inconclusive means mostly about -30% to -63%; further: on the % scale 0 is the no-effect control and ±100 the full control effect
#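 Homogeneous bead-based format: GST-tagged E1A captured on glutathione donor beads, His-tagged CtBP on nickel acceptor beads; compounds precede bead addition by 2 h at 37 °C.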
# G9a block = qHTS Assay for Inhibitors of Histone Lysine Methyltransferase G9a; Histone-lysine N-methyltransferase EHMT2 (Homo sapiens), Q96KQ7; G9a H3K9 monomethylation, AlphaScreen, 2 h; Potency, µM (highest dose often 102 µM), inactives show top-dose activity, negative = inhibition, most hits filed as inhibitors; 8.8% of 350,000 active; further: potency means the concentration at half of the fitted maximal effect; on the % scale 0 is the no-effect control and ±100 the full control effect; nearly all actives have a fitted effect of over 75% in size
# Target sequence (Q96KQ7 913-1193 limits assumed): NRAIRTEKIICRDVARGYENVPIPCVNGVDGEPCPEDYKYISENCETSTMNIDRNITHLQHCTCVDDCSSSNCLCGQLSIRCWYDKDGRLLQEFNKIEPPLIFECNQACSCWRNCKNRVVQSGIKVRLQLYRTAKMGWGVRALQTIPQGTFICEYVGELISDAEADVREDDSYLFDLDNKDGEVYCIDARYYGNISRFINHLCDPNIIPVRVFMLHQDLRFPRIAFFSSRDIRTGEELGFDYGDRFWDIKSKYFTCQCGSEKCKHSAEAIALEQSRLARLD
#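 Quantitative HTS format: methyltransferase activity on a biotin-tagged H3K9 peptide is measured by AlphaScreen, using a rabbit anti-monomethyl-H3K9 antibody with streptavidin donor and anti-IgG acceptor beads. Final levels are 20 nM enzyme, 500 nM peptide, 20 uM SAM; 2 h RT.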
# * = called active by the depositor; ? = inconclusive; . = no result given; [ ] = another dose, or the depositor's remark. Hits are enriched below; roughly 10% of the tested compounds scored in any of these assays. Unless noted, the call rests on the fitted dose curve; in most records, active means well fitted inhibition curve with a large enough effect; inconclusive means small, poorly fitted or top-dose-only effect; inactive means no such curve, though single readings can be large or run the other way.
SMILES,JMJD2A Tudor,Six1-Eya2 blk,HP1b binding inh,BAZ2B block,CtBP-E1A inh,G9a block
Cc1cc(=O)c(C(=O)N[C@@H](C(=O)N[C@@H]2C(=O)N3C(C(=O)O)=C(CSc4nnnn4C)CS[C@H]23)c2ccc(O)cc2)c[nH]1,.,.,.,.,.,-0.8%[12.7 µM]
Cc1sc2ncnc(NCC(c3ccco3)N(C)C)c2c1C (stereo not drawn),1.58µM*,0.3,?,7.1%,-4.5,5.3%[59 µM]
C=CCn1c(SCc2nc3ccccc3c(=O)[nH]2)nc2ccccc2c1=O,-15.6%,-2.4,22.5%,3.7%,-6.1,7.94µM*
CCOc1ccc(NC(=O)CSc2nnc3c(n2)[nH]c2ccc(S(=O)(=O)N(C)C)cc23)cc1,?,.,-2.1%,.,.,.
COCCCn1c(=O)c2sccc2n2c(CCCC(=O)NC3CCC(C)CC3)nnc12 (stereo not drawn),-11.0%,.,24.8%,-19.2%,.,-1.3%[59 µM]
Nc1c(C(=O)Nc2ccc(F)cc2)sc(=S)n1-c1ccccc1F,-19.0%,-0.6,-22.1%,-12.3%,0.6,7.94µM*
CN(C)c1cccc(C(=O)Nc2ccc3nc4n(c(=O)c3c2)CCCCC4)c1,?,-15.7,-6.8%,?,-4.5,44.7µM*
COC(=O)C1CCN(C(=O)COC(=O)C2CCN(S(=O)(=O)c3c(Cl)cccc3Cl)CC2)CC1,-21.4%,2.8,-2.9%,1.3%,-2.8,?
O=C(Nc1ccccc1)N1CC=C(c2ccccc2)CC1,.,.,.,7.7%,.,-41.8%[12.7 µM]
CC1=NN(c2ccccc2)C(=O)/C1=C/c1ccc(Cl)cc1,?,-6.7,?,?,.,39.8µM*
Cc1ccc(OCCCC(=O)NNC(=O)c2ccncc2)cc1,-0.7%,0.4,28.3%,-3.9%,9.9,15.3%[59 µM]
Cc1ccccc1N(C)C(=O)c1noc2c1COc1ccccc1-2,-10.6%,.,21.4%,-13.9%,.,-38.6%[59 µM]
COc1ccccc1N1CCN(C(CNS(=O)(=O)c2cccs2)c2cccnc2)CC1 (stereo not drawn),-33.3%,-5.4,5.1%,-6.0%,-11.6,50.1µM*
S=C(c1ccc(-c2cccc(Cl)c2)o1)N1CCCCC1,28.2µM*,?,?,31.6µM*,?,11.2µM*
Cc1[nH]c2ccccc2c1/C=C/c1cc[n+](C)cc1,-11.6%,-1.6,13.2%,56.2µM*,-2.5,14.3%[12.7 µM]
Cc1c(Cl)cccc1N=C1SCCN1C(=O)CN1C(=O)NC2(CCCC2)C1=O,-32.4%,-11.4,15.2%,-30.9%,3.5,-37.3%
CCN(Cc1ccccc1)c1ccc(/C=N/NS(=O)(=O)c2cccc([N+](=O)[O-])c2)cc1,?,-23.6,?,?,-17.9,10µM*
Cc1nc(-c2ccc(C)c(N3CCN(C(=O)Nc4cccc(Cl)c4C)CC3)c2)no1,4.2%,.,29.6%[57 µM],0.5%,.,15.0%[59 µM]
COc1ccc(-n2c(Cc3cccn3C)nnc2SCC(=O)Nc2ccc3c(c2)OCCO3)cc1,-32.4%,-18.4,-19.4%,?,-9.4,50.1µM*
Cc1nnc(NC(=O)CSc2nnc(-c3ccoc3C)n2CC(C)C)s1,50.1µM*,-1.2,-6.5%,62.6%,-1.4,26.0%[12.7 µM]
CC(C)c1ccc(Nc2cc(C(=O)NCCc3ccccc3)c3ccccc3n2)cc1,-17.0%,.,24.7%,.,.,10.3%[59 µM]
CCOc1ccc(C(N)=O)cc1OC,-7.5%,-1.8,28.0%,8.7%,-4.8,10.4%[12.7 µM]
O=C(O)c1cccc(Cn2c(Cl)c(/C=N/NC(=O)c3ccc(O)cc3)sc2=O)c1,-11.0%,?,9.8%,-14.3%,-67.0*,?
CCOc1ccccc1NC(=O)c1c(NC(=O)c2cccc(C)c2)sc2c1CCC2,-6.2%,.,24.1%,0.7%,.,1.5%[59 µM]
COC(=O)c1sc2ncn(CC(=O)N(C)C3CCCCC3)c(=O)c2c1C,-10.5%,3.7,0.2%,-0.2%,14.9,19.5%[59 µM]
COc1ccc(/C=C2/C(=O)N(c3ccccc3)N=C2C)cc1Br,17.8µM*,6.8,22.4µM*,12.6µM*,11.9,35.5µM*
